AmpC inh det: AmpC beta-lactamase inhibition, detergent assay. hit rate 0.09% among 71,000. purified AmpC, nitrocefin hydrolysis with detergent. AID 584. Potency, µM (highest dose often 28.7 µM), for the others: at the highest dose activity change, negative = inhibition. P00811; active = well fitted curve in the direction sought with a large enough effect; inconclusive = small, poorly fitted or top-dose-only effect; also: % is scaled to controls: 0 for no effect and ±100 for the full control effect
Target sequence (P00811 whole entry, looked up): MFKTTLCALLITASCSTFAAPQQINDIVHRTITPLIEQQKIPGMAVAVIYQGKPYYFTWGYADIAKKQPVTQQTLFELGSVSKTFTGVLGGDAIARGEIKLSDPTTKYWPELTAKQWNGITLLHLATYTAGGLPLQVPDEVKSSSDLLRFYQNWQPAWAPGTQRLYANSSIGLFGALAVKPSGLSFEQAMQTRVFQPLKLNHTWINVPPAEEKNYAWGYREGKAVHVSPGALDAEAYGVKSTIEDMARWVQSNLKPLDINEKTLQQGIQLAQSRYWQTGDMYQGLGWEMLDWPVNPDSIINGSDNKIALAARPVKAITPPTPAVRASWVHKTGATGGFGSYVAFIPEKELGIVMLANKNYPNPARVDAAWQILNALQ
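E. coli AmpC (5.3 nM) in 20 mM phosphate pH 7.0 with 0.01% Triton X-100, preincubated 15 min RT with compound; nitrocefin (2 uL of 800 uM stock) hydrolysis followed by 480 nm absorbance every 20 s over 4 min.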
SmPrx2 inh: inhibitors of Schistosoma mansoni peroxiredoxin 2. AID 448. Potency, µM. hit rate 0.07% among 65,000. S. mansoni Prx2 activity coupled to TGR/GSH (TGR is thioredoxin glutathione reductase), NADPH fluorescence loss, qHTS
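Coupled assay in which S. mansoni TGR passes NADPH reducing equivalents via glutathione to Prx2, which reduces H2O2. Compounds were preincubated 15 min at room temperature with 25 nM TGR/50 nM Prx2 mix. Kinetic NADPH fluorescence loss (ex 365/em 450 nm) was monitored.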
AmpC inh no det: AmpC beta-lactamase inhibition, detergent-free assay; P00811; AmpC nitrocefin hydrolysis, absorbance 480 nm, no detergent; Potency, µM (series often up to 28.7 µM), for inactives: top-dose activity change, negative = inhibition; hit rate 1.8% among 71,000; also: % of control where 0% means no effect
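AmpC in 20 mM phosphate buffer pH 7.0 was preincubated 15 min at room temperature with compounds. Nitrocefin (800 uM stock) was then added and hydrolysis followed at 480 nm every 20 s for 4 min.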
LT uptake inh: inhibitors of anthrax lethal toxin internalization. hit rate 0.67% among 70,000. Potency, µM (highest dose often 40 µM), for inactives: top-dose activity change, negative = inhibition, hits mostly inhibitors. AID 912. Cells, anthrax lethal toxin internalization, FRET ratio (460/530); also: % is scaled to controls: 0 for no effect and ±100 for the full control effect; nearly all actives have a fitted effect of over 50% in size
Active calls of the source: *; ? = inconclusive; nt = no result given; [ ] = remark or other dose. In the library only some 2.4% were active in any assay of this set; here they are far more common. Unless noted, calls follow the shape of the full dose curve. Potency is read from the fitted curve at half-maximal effect.

SMILES	AmpC inh det	SmPrx2 inh	AmpC inh no det	LT uptake inh
O=C(O)C1CCCN1S(=O)(=O)c1cccc2cccnc12 (configuration not stated)	10%	>57	3%	1%
Cn1c(=O)c2c(nc(/C=C\c3cccc(Cl)c3)n2C)n(C)c1=O	0%	>57	12%	-3%
O=C(CSc1nnc(CNc2ccc(Cl)cc2)o1)Nc1nc2ccccc2s1	0%	>57	4µM*[single pt active]	-4%
COCCNC(=O)c1cc2c(=O)n(C)c3ccccc3c2n1C	15%	>57	4µM*[single pt active]	-8%
Cc1ccc(S(=O)(=O)Nc2cccc(-c3cn4ccsc4n3)c2)cc1	-1%	>57	6.3µM*	?
CSc1ccc2c(c1)c(CCN)c(C)n2Cc1ccccc1Cl	-3%[5.75 µM]	>57	15%[5.75 µM]	?
Cn1c(=O)c2[nH]c(CS(=O)(=O)Cc3nc4c([nH]3)c(=O)n(C)c(=O)n4C)nc2n(C)c1=O	-1%[5.75 µM]	>57	4%[5.75 µM]	2%[8 µM]
COc1cccc(C2CC(c3c(F)cccc3Cl)n3nc(N)nc3N2)c1 (configuration not stated)	-2%	>57	35%	-18%
CCSC(=O)Cl	9%	nt	-12%	0%
Cc1ccccc1-c1nc(Nc2ccncc2)c2ccccc2n1	6%	>57	-8%	-3%
COc1cccc2cc(C(=O)n3ccc(C)n3)c(=O)oc12	10µM*	>57	10µM*	-9%
CCCn1c(C)nc2c(N3CCCN(Cc4ccccc4)CC3)nc(C)nc21	15%	nt	107%	-4%
CCCCCc1nnc(NC(=O)Cc2cccs2)s1	-5%	>57	13µM*	14%
O=C(C1CC(c2ccc(F)cc2)=NO1)N1CCCCC1 (configuration not stated)	-4%	>57	1%	6%
CC(C)[C@@H](C)/C=C\[C@@H](C)[C@@H]1CC[C@H]2C3=CC=C4C[C@@H](O)CC[C@]4(C)[C@H]3CC[C@]21C	-4%[5.75 µM]	>57	6%[5.75 µM]	-12%[8 µM]
CCOC(=O)c1cnc2c(C#N)c(C)nn2c1-c1ccccc1	10%	nt	4µM*[single pt active]	-10%
CCCCn1nnc(NC(=O)COc2cc(C)ccc2C(C)C)n1	-3%	>57	26%	10µM*
COc1ccc(CNC(=O)CS(=O)Cc2nc(-c3ccc(C)cc3)oc2C)cc1 (configuration not stated)	11%	>57	114%	-25%
Cc1ccc(N2C(=O)c3ccc(C(=O)NCCN4CCOCC4)cc3C2=O)cc1	-2%	>57	53%	-21%
CCc1ccc(NC(=O)Cn2c(SC)nc3ccccc32)cc1	5%	>57	47%	?
CC1=C(C(=O)Nc2ccccc2)C(c2ccco2)C(C#N)=C(SCC(=O)OC(C)C)N1 (configuration not stated)	6%	nt	16%	?
OCCN1CCN(c2ncnc3c2sc2nc(N4CCOCC4)c4c(c23)CCC4)CC1	-1%	>57	43%	10µM*
Clc1ccccc1CNCC1CCC(CNCc2ccccc2Cl)CC1 (configuration not stated)	0%	>57	19%	4µM*
N#C[C@@H](Cc1ccc(O)c(O)c1)C(=O)N1CCc2ccccc21	-1%	>57	-16%	-1%
Cn1nc(-c2ccc(Cl)cc2)c2cc(C(=O)NCCN3CCOCC3)sc21	14%	>57	146%	?
SMILES	AmpC inh det	SmPrx2 inh	AmpC inh no det	LT uptake inh
Oc1ccc(Br)cc1/C=N/n1cnc2ccccc21	0%	>57	16µM*[single pt active]	-31%
CCN(CC)S(=O)(=O)c1ccc(NC(=O)Cn2c(=O)sc3ccccc32)cc1	1%	>57	?	-21%
O=C(COc1ccc2ccccc2c1Br)N1CCN(c2ccccn2)CC1	0%	>57	64%	13µM*
CN1[C@@H]2CC[C@H]1CC(O[C@@H](c1ccccc1)c1ccc(Cl)cc1)C2 (some centres not stated)	5%	>57	99%	10µM*
Cc1cccc(-c2nc(CS(=O)CC(=O)NCC3CCCO3)c(C)o2)c1 (configuration not stated)	11%	>57	4µM*[single pt active]	-5%
Cc1cc2ccc(OC(=O)c3ccc(N=C(N)N)cc3)cc2oc1=O	-3%[5.75 µM]	?	6%[5.75 µM]	?
Cc1noc(C)c1S(=O)(=O)N(CC(=O)N1CCn2c1nc1ccccc12)c1ccc(C(C)C)cc1	10%	>57	4µM*[single pt active]	?
Cc1cc(C(=O)CSc2nc3ccccc3n2CCC#N)c(C)n1Cc1cccs1	-1%	>57	16µM*	-26%
CN1CCN(CCCBr)CC1	-3%[5.75 µM]	>57	-8%[5.75 µM]	-8%[8 µM]
CCC(=O)n1nc(-c2ccco2)nc1SCc1ccccc1	-1%	>57	4%	-6%
S=C(S)NCCN1CCNCC1	-3%[5.75 µM]	>57	23%[5.75 µM]	9%[8 µM]
CC1CCN(S(=O)(=O)c2ccc3c(c2)oc(=O)n3CC(=O)N2c3ccccc3CC2C)CC1 (configuration not stated)	3%	>57	17%	?
Cc1c(C)n(C)c2ccc(C(=O)NCc3cccs3)cc12	15%	>57	4µM*[single pt active]	?
Cc1cc(C)cc(N(CC(=O)N2CCc3ccccc32)S(=O)(=O)c2c(C)noc2C)c1	11%	>57	4µM*[single pt active]	2µM*
N#CCSc1nc2scc(-c3cccs3)c2c(=O)n1CCc1ccccc1	0%	>57	7.9µM*	-27%
C=C(CO)[C@H]1Cc2c(ccc3c(=O)c4c(oc23)COc2cc(OC)c(OC)cc2-4)O1	3%	>57	99%	-15%
Cc1c(Cl)cccc1NC(=O)c1cc(-c2ccc(O)cc2)on1	3%	>57	13µM*[single pt active]	?
Nc1ccc(O)c(-c2nc3ccccc3s2)c1	7%	>57	0.4µM*	?
Nc1c(S(=O)(=O)c2cccs2)c2nc3ccccc3nc2n1/N=C/c1cccc(O)c1	-2%	>57	-5%	5µM*
CC(C)(C)NC(=O)c1cccc(NC(=O)c2ccc(NC(=O)c3ccco3)cc2)c1	-2%	>57	4%	?
COc1ccc(C2CC(c3cccc(OC)c3)n3nc(N)nc3N2)cc1 (configuration not stated)	9%	>57	4µM*[single pt active]	-5%

High-throughput results (PubChem BioAssay)
